Here are results for 21 compounds from PubChem BioAssay (NCATS).

The nature of experiment [1]: Validation screen for inhibitors of Lassa infection (AID 463096). Further: on the % scale 0 is the no-effect control and ±100 the full control effect.
The nature of experiment [2]: Inducers of the Endoplasmic Reticulum Stress Response (ERSR) in human glioma: Validation (AID 504836; active means well fitted curve in the direction sought with a large enough effect; an effect the other way counts as inactive or inconclusive; further: 0% is about no effect). The gist of the method:
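Stably transfected U87-MG glioma cells carrying a GRP78-based luciferase sensor; 16 h compound incubation. Luminescence end-point read 10 min after Bright-Glo addition at room temperature.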

Experiment [3] can be described thus: qHTS for Inhibitors of the Functional Ribonucleoprotein Complex (vRNP) of Lassa (LASV) Arenavirus: LASV Primary Screen - GLuc reporter signal (AID 1347082; calls by dose curve; tested in HEK293 reporter line; further: nearly all actives have a fitted effect of over 60% in size; further: potency means the concentration at half of the fitted maximal effect; on activity change, negative = inhibition: on the % scale 0 is the no-effect control and ±100 the full control effect).
Experiment [4] is described as follows: qHTS for Inhibitors of the Functional Ribonucleoprotein Complex (vRNP) of Lassa (LASV) Arenavirus: Viability assay - alamar blue signal for LASV Primary Screen (AID 1347083; calls by dose curve; tested in HEK293 reporter line; further: nearly all actives have a fitted effect of over 80% in size; further: potency means the concentration at half of the fitted maximal effect). For orientation: Quantitative high-throughput screening tests each substance at several concentrations.
A short description of experiment [5]: qHTS for Inhibitors of the Functional Ribonucleoprotein Complex (vRNP) of Lymphocytic Choriomeningitis Arenaviruses (LCMV): Viability assay - alamar blue signal for LCMV Primary Screen (AID 1347085; calls by dose curve; tested in HEK293 reporter line; further: nearly all actives have a fitted effect of over 80% in size; further: potency means the concentration at half of the fitted maximal effect).
The nature of experiment [6]: Primary qHTS for Huh7 cytotoxicity: counterscreen for inhibitors of MERS-S pseudotyped particle cell entry (AID 1479147). The conditions noted are these: outcome: dose series up to 57.1 µM unless noted.
A short description of experiment [7]: Primary qHTS for Vero E6 cytotoxicity: counterscreen for inhibitors of SARS-S pseudo-typed particle cell entry (AID 1479150). The conditions noted are these: outcome: dose series up to 57.1 µM unless noted.
The nature of experiment [8]: Cytotoxicity counterscreen for inhibitors of SARS-CoV-2 cell entry (AID 1645845). Further: nearly all actives have a fitted effect of over 50% in size. The gist of the method:
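Counterscreen run in the same HEK293-ACE2 line as the pseudotyped-particle entry assay, without particles. Viability after 48 h at 37 C was read as ATP luminescence, scaled between cell-containing and cell-free wells.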
On the technique in general: Counterscreens check selectivity or assay interference.

Experiment [9] can be described thus: qHTS profiling of the MIPE4 collection as inhibitors of Plasmodium falciparum (DD2) proliferation (Rep 2) (AID 743346; call rule not given here). The conditions noted are these: P. falciparum Dd2 in erythrocytes, SYBR Green DNA, 72 h; at 28.5 µM (top of the series) unless noted. In short, it runs like this: (§1)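 Parasite DNA was quantified by SYBR Green I fluorescence (ex 485, em 535 nm) after overnight lysis in saponin/Triton buffer at room temperature. Cultures at 0.3% parasitemia and 2.5% hematocrit were first exposed to compound for 72 h at 37 C; signals were normalised to artemisinin (0.29 uM) and vehicle wells.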

In experiment [10] the target is Nucleoprotein (Lymphocytic choriomeningitis virus (strain Armstrong)) (UniProt P09992). Put plainly: qHTS for Inhibitors of the Functional Ribonucleoprotein Complex (vRNP) of Lymphocytic Choriomeningitis Arenaviruses (LCMV): LCMV Primary Screen - GLuc reporter signal (AID 1347086). Further: on the % scale 0 is the no-effect control and ±100 the full control effect; nearly all actives have a fitted effect of over 70% in size.
Sequence of Nucleoprotein (Lymphocytic choriomeningitis virus (strain Armstrong)) (P09992 whole entry, looked up): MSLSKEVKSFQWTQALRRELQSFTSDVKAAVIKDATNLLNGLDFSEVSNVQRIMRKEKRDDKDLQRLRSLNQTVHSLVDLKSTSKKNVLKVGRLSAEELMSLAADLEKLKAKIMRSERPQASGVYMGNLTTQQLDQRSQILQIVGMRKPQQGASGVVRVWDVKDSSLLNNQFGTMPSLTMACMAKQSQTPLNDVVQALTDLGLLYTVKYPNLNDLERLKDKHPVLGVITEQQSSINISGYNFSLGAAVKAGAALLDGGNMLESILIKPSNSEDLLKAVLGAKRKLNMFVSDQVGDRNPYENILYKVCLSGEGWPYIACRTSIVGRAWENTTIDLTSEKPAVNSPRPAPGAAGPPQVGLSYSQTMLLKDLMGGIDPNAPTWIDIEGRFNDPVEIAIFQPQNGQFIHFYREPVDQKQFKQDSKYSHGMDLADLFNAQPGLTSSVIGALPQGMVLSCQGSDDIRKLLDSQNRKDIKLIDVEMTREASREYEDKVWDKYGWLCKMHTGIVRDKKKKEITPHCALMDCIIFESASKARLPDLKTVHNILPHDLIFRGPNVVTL
Experiment [11] has as its target Cytochrome P450 3A4 (Homo sapiens) (UniProt P08684). Put plainly: qHTS Assay for Inhibitors and Substrates of Cytochrome P450 3A4 (AID 884; active means well fitted curve in the direction sought with a large enough effect; an effect the other way counts as inactive or inconclusive; further: potency means the concentration at half of the fitted maximal effect; nearly all actives have a fitted effect of over 50% in size). In short, it runs like this:
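Luminescent readout of luciferin produced by CYP3A4 (20 nM) dealkylation of Luciferin-PPXE, 25 uM (its KM). NADPH-driven reaction ran 60 min at RT after 10 min compound preincubation; data scaled to 57 uM ketoconazole as 100% inhibition.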

The target is the same in experiment [12]. Description: qHTS Assay for Activators of Cytochrome P450 3A4 (AID 885; active means well fitted curve in the direction sought with a large enough effect; an effect the other way counts as inactive or inconclusive; further: nearly all actives have a fitted effect of over 65% in size). In short, it runs like this: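 Luminescent readout of luciferin formed from 25 uM Luciferin-PPXE (KM level) by 20 nM CYP3A4 in 200 mM KPO4, with 60 min NADPH-driven reaction at room temperature after 10 min compound exposure. Ketoconazole (57 uM) defined 100% inhibition.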
Experiment [13] has as its target Alpha-galactosidase (Coffea arabica) (UniProt Q42656). Description: Counterscreen for Glucocerebrosidase Inhibitors: qHTS Assay for Coffee Bean alpha-Galactosidase at pH 4.5 (AID 957; active means well fitted curve in the direction sought with a large enough effect; an effect the other way counts as inactive or inconclusive;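 further: plate controls were enzyme alone for no effect and no enzyme for full effect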). In short, it runs like this: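 Quantitative HTS of compounds (0.7 nM to 77 uM) against coffee bean alpha-galactosidase at pH 4.5, measuring 4-methylumbelliferone fluorescence released from 80 uM substrate.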

Experiment [14] has the same target. Put plainly: Counterscreen for Glucocerebrosidase Inhibitors: qHTS Assay for Coffee Bean alpha-Galactosidase at pH 5.9 (AID 998; active means well fitted curve in the direction sought with a large enough effect; an effect the other way counts as inactive or inconclusive;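 further: plate controls were uninhibited enzyme for no effect and no-enzyme basal signal for full effect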). In short, it runs like this: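 Enzyme 2 nM + cpd (0.7 nM–77 uM titration) + 4-MU-alpha-Gal 80 uM, pH 5.9 citrate/Tween-20, RT 20 min, NaOH/glycine stop pH 10, fluor 365/440. Normalized to no-enzyme and full-activity controls; Hill-fit AC50.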

A short description of experiment [15]: Primary qHTS for inhibitors of MERS-S pseudo-typed particle cell entry (AID 1479149). Further: nearly all actives have a fitted effect of over 60% in size.
A short description of experiment [16]: VSVG counterscreen qHTS to identify inhibitors of SARS-CoV-2 cell entry (AID 1645847). Further: potency means the concentration at half of the fitted maximal effect; nearly all actives have a fitted effect of over 65% in size. In short, it runs like this:
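Counterscreen using VSV-G (not spike) pseudotyped MLV particles on ACE2-expressing Expi293F cells after 1 h compound preincubation; infection ran 48 h at 37 °C. Data normalized to VSV-G PP and bald-PP wells.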

Experiment [17] in a line: qHTS profiling of the MIPE4 collection as inhibitors of Plasmodium falciparum (3D7) proliferation (AID 743344; call rule not given here;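 further: scaled between DMSO vehicle wells and 0.29 µM artemisinin as full inhibition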). The conditions noted are these: P. falciparum 3D7 in erythrocytes, SYBR Green DNA fluorescence, 72 h; at 28.5 µM (top of the series) unless noted. In short, it runs like this: as §1
Experiment [18] is described as follows: qHTS profiling of the MIPE4 collection as inhibitors of Plasmodium falciparum (DD2) proliferation (AID 743345; call rule not given here). The conditions noted are these: P. falciparum Dd2 in erythrocytes, SYBR Green DNA, 72 h; at 28.5 µM (top of the series) unless noted. In short, it runs like this:
as §1

A short description of experiment [19]: Primary qHTS to identify inhibitors of SARS-CoV-2 cell entry (AID 1645846). Further: nearly all actives have a fitted effect of over 45% in size. Further: potency means the concentration at half of the fitted maximal effect. The conditions noted are these: activity change, negative = inhibition: at 57.1 µM (top of the series) unless noted. The gist of the method:
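Data are normalized to wells receiving SARS-CoV-2-S pseudoparticles and those given bald particles. Entry signal was luciferase luminescence in stable hACE2 Expi293F cells, 48 hr post-infection, after 1 hr compound pretreatment.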

Experiment [20] in a line: Primary qHTS for inhibitors of SARS-S pseudo-typed particle cell entry (AID 1479145). Further: on the % scale 0 is the no-effect control and ±100 the full control effect; nearly all actives have a fitted effect of over 45% in size.
Experiment [21] in a line: Confirmatory qHTS for VERO E6 Cytotoxicity Assay: Counterscreen for SARS-CoV-2 CPE Assay (AID 1508605). Further: on the % scale 0 is the no-effect control and ±100 the full control effect; nearly all actives have a fitted effect of over 60% in size.
Experiment [22] can be described thus: Confirmatory qHTS for activators (rescue) of SARS-CoV-2 Cytopathic Effect (CPE) (AID 1508606). Further: potency means the concentration at half of the fitted maximal effect; nearly all actives have a fitted effect of over 70% in size.

Values joined by “and” are separate entries in the source; they are usually repeats but may differ in a detail not shown here. Equal values may be shown once. Inconclusive results are not listed. Active and inactive are the calls of the source. Unless noted, the call rests on the fitted dose curve.

Sequence of Cytochrome P450 3A4 (Homo sapiens) (P08684 whole entry, looked up): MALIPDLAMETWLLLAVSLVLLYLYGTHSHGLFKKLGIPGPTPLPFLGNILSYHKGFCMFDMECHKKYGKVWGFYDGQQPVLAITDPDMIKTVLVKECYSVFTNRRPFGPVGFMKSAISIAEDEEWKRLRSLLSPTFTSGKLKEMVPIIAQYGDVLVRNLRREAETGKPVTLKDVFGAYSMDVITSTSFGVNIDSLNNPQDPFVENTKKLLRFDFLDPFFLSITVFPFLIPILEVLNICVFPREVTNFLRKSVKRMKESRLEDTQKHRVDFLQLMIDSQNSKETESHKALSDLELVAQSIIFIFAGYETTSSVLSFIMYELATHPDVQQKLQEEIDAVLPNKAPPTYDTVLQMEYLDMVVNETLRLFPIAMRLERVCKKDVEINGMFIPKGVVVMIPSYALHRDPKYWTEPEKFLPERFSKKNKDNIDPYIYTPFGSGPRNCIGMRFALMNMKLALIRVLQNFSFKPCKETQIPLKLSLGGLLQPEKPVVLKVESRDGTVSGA
Sequence of Alpha-galactosidase (Coffea arabica) (Q42656 whole entry, looked up): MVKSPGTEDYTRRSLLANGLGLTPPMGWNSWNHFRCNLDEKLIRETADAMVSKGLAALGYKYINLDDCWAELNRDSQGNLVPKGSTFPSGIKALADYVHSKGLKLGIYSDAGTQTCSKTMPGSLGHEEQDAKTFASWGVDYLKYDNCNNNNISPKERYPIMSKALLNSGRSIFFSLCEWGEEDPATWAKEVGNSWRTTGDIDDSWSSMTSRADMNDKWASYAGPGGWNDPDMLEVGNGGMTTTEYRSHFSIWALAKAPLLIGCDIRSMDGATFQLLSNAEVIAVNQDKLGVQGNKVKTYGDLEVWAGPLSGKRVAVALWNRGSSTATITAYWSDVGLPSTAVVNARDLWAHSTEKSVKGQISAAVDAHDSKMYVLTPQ

Turning to `CN(C)CCCC1(c2ccc(F)cc2)OCc2cc(C#N)ccc21` (stereo unspecified), the Potency result in experiment [1], in experiment [3], in experiment [4], in experiment [5] and in [8] was “inactive” throughout. For the same compound, the result in experiment [2], in experiment [6] and in experiment [7] was inactive.

Turning to `CN(C)S(=O)(=O)c1ccc2c(c1)C(=Cc1cc3c([nH]1)CCCC3)C(=O)N2`, the Potency result in experiment [3] and in experiment [8] was “inactive” in each case. Moreover, the values for the Potency in [4] and in experiment [5] were 10.9 µM (active) and 2.73 µM (active), respectively.

`CC=C1C2C=C(C)CC1(N)c1ccc(=O)[nH]c1C2` (stereo unspecified): the parasite growth, % of control (lower = inhibition) in experiment [9] is 79.2%. Further, the Potency result in experiment [3], in [4], in experiment [5] and in experiment [10] was “inactive” each time.

Consider `COc1ccc2ccc(=O)oc2c1CC=C(C)C`, for which the Potency in experiment [11] was 15.8 µM (active). Further, the Potency result in experiment [12], in experiment [3], in experiment [4], in experiment [5] and in [10] was “inactive” each time.

Consider `O=Nc1c(-c2c(O)[nH]c3cc(Br)ccc23)[nH]c2ccccc12`, for which the compound was classed as inactive in [13] and in [14]. The Potency entry in [3], in [5] and in experiment [10] was “inactive” throughout. In addition, the Potency in experiment [4] is 15.8 µM (active).

Take `CC[C@@]1(O)C[C@H](O[C@H]2C[C@H](N(C)C)[C@H](O[C@H]3C[C@H](O)[C@H](O[C@H]4CCC(=O)[C@H](C)O4)[C@H](C)O3)[C@H](C)O2)c2c(cc3c(c2O)C(=O)c2c(O)cccc2C3=O)[C@@H]1C(=O)OC`: the Potency entry in [3], in [15] and in [8] was “inactive” each time. Further, the Potency in experiment [4] was 0.344 µM (active); in [5], 0.344 µM (active); in [16], 3.04 µM (active). Besides, the call in [6] and in experiment [7] was inactive.

In the case of `CN1CCC2(CCN3CCc4c(oc5ccccc45)C3C2)N(C)C1=O` (stereo unspecified), the Potency entry in experiment [1], in experiment [3], in experiment [4] and in [5] was “inactive” in each case. Moreover, the compound was called inactive in [2].

Take `C=C1C[C@@]2(O)O[C@@]3(C[C@H]2C(C)C)[C@H](C)CC[C@H]13`: the parasite growth, % of DMSO control in experiment [17] amounted to 70.7%. In experiment [18], the parasite growth remaining, % of DMSO control (lower = more inhibition) was determined as 75.7%. The parasite growth, % of control (lower = inhibition) in [9] worked out at 48.2%. For the same compound, the Potency entry in [3], in experiment [4], in experiment [5] and in experiment [10] was “inactive” in each case.

Turning to `COc1ccc(-c2oc3c(CC=C(C)C)c(O)cc(O)c3c(=O)c2O)cc1`, in experiment [3], the Potency result was “inactive”. In addition, the Potency in experiment [4] was 38.5 µM (active); in experiment [5] it was 3.43 µM (active). The activity change, negative = inhibition in [19] is -9.03%.

As for `COC(=O)[C@H]1[C@H]2C[C@@H]3c4[nH]c5ccccc5c4CCN3C[C@H]2C[C@@H](OC(=O)c2cc(OC)c(OC)c(OC)c2)[C@@H]1OC`, the Potency entry in experiment [3], in [4], in [5], in experiment [20], in experiment [21] and in experiment [8] was “inactive” throughout. Besides, the compound was classed as inactive in [6] and in [7]. Also, in [22], the Potency was 11.2 µM (active).

For `CC(C)n1nc(-c2ccc3oc(N)nc3c2)c2c(N)ncnc21`, the Potency in experiment [3] was 0.0024 µM (active); in experiment [4], 0.0019 µM (active); in experiment [5], 0.0031 µM (active). Moreover, the activity change, negative = inhibition in experiment [19] was -61%.

Regarding `CC(C)Cc1ccc([C@H](C)C(=O)O)cc1`, the call in experiment [13] and in experiment [14] was inactive. Further, the Potency result in [3], in [4], in experiment [5] and in [10] was “inactive” throughout.

`CNC1[C@H](O)C(O[C@@H]2C(O)C(O[C@H]3O[C@H]([C@@H](C)NC)CC[C@H]3N)[C@@H](N)C[C@H]2N)OC[C@]1(C)O` (stereo partly specified) returned a parasite growth, % of DMSO control in experiment [17] of 93.1%. The parasite growth remaining, % of DMSO control (lower = more inhibition) in experiment [18] worked out at 103%. Also, the parasite growth, % of control (lower = inhibition) in experiment [9] is 111%. Besides, the Potency entry in experiment [3], in experiment [4], in [5] and in experiment [10] was “inactive” each time.

Consider `CC(C)n1cnc2c(NCCCCCCNC(=O)OC(C)(C)C)nc(NCCO)nc21`, for which the Potency result in experiment [3], in experiment [4] and in experiment [5] was “inactive” each time. Also, the Potency in experiment [19] was 28.2 µM (active).

As for `CS(=O)(=O)c1ccc(C2=C(c3ccccc3)C(=O)OC2)cc1`, the Potency result in experiment [3], in experiment [4] and in [15] was “inactive” throughout. Further, the Potency in experiment [5] is 27.3 µM (active). Also, the call in experiment [6] and in experiment [7] was inactive. Besides, the activity change, negative = inhibition in experiment [19] was -28.2% and -25.4%.

Consider `O=c1c2ccccc2oc2ccccc12`, for which the Potency in experiment [11] was 12.6 µM (active). Besides, the Potency entry in experiment [12], in experiment [3], in experiment [4], in experiment [5] and in experiment [10] was “inactive” each time.

`CCOC(=O)C1=C(C)NC2=C(C(=O)CC(C)(C)C2)C1c1ccc(-c2ccccc2)cc1` (stereo unspecified): the Potency entry in [3], in experiment [4], in experiment [5] and in experiment [8] was “inactive” in each case.

Consider `CC1=C(C(=O)Nc2cc3cn[nH]c3cc2F)C(c2ccc(Cl)cc2F)N=C(c2ccnc(Cl)c2)N1` (stereo unspecified), for which the Potency entry in [3], in experiment [4], in [5] and in experiment [8] was “inactive” each time.

Consider `CCCCOc1c(C(=O)c2c(F)cc(C)cc2F)cnc2n[nH]cc12`, for which the Potency was 5.44 µM (active) in experiment [3], 2.17 µM (active) in [4], 7.69 µM (active) in experiment [5] and 1.52 µM (active) in experiment [16]. Further, the Potency result in experiment [8] was “inactive”.

For the compound `NC[C@H]1O[C@H](O[C@@H]2[C@@H](O)[C@@H](O[C@H]3O[C@H](CO)[C@@H](O)[C@H](N)[C@@H]3O)[C@H](N)C[C@@H]2N)[C@H](O)[C@@H](O)[C@H]1O`, the Potency result in experiment [3], in experiment [4], in experiment [5] and in experiment [8] was “inactive” throughout. Besides, the activity change, negative = inhibition in experiment [19] was -26.9%.

As to `CCC(CC)[C@H](NC(C)=O)[C@@H]1[C@H](O)[C@@H](C(=O)O)C[C@@H]1N=C(N)N`, the parasite growth, % of DMSO control in experiment [17] was determined as 81.5%. In [18], the parasite growth remaining, % of DMSO control (lower = more inhibition) was 98.5%. For the same compound, the parasite growth, % of control (lower = inhibition) in experiment [9] was determined as 112%. For the same compound, the Potency result in experiment [3], in experiment [4], in [5] and in experiment [10] was “inactive” throughout.
